Data on one compound can be found in ChEMBL document CHEMBL2218924, “A broad activity screen in support of a chemogenomic map for kinase signalling research and drug discovery” (Biochem J, 2013).

Structures are written as SMILES.

Experiment [1] concerns the target T1, Ephrin type-A receptor 3 (Homo sapiens) (UniProt P29320).
T1 sequence (whole entry): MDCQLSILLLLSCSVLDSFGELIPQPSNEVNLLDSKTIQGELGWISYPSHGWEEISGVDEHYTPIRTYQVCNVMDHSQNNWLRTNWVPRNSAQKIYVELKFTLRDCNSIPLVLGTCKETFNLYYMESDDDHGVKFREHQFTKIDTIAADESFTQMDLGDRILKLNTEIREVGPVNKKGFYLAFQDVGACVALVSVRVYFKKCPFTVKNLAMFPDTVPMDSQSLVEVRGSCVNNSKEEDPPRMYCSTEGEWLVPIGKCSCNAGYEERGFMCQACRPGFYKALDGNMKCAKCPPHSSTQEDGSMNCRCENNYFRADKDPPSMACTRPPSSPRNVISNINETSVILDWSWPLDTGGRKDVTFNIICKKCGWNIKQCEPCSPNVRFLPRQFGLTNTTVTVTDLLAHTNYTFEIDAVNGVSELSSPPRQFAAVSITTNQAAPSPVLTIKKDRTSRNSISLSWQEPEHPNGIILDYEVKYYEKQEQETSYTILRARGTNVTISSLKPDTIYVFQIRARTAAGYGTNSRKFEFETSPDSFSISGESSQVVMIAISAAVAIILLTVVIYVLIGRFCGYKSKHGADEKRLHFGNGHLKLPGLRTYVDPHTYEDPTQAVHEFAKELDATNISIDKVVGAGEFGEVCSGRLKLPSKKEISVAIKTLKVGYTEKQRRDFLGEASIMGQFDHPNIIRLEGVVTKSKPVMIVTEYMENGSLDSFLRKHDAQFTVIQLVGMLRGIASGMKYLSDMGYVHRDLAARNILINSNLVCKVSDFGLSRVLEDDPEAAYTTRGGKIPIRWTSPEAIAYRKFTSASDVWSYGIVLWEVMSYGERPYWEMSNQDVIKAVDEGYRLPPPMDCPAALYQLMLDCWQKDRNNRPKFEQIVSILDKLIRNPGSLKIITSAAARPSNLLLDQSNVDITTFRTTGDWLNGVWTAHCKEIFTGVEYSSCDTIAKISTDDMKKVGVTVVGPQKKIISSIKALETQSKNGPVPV
As to conditions: at 10 µM.

In experiment [2] the target is Ephrin type-A receptor 4 (Homo sapiens) (UniProt P54764). The settings on record: at 1 µM.
The target is the same in experiment [3]. As to conditions: at 10 µM.
Experiment [4] addresses Ephrin type-A receptor 5 (Homo sapiens) (UniProt P54756). The settings on record: at 1 µM.
Experiment [5] shares this target. As to conditions: at 10 µM.
Experiment [6] has as its target Ephrin type-A receptor 7 (Homo sapiens) (UniProt Q15375). The settings on record: at 1 µM.
The target is the same in experiment [7]. As to conditions: at 10 µM.
For experiment [8], the target named is T2, Ephrin type-A receptor 8 (Homo sapiens) (UniProt P29322).
T2 sequence (whole entry): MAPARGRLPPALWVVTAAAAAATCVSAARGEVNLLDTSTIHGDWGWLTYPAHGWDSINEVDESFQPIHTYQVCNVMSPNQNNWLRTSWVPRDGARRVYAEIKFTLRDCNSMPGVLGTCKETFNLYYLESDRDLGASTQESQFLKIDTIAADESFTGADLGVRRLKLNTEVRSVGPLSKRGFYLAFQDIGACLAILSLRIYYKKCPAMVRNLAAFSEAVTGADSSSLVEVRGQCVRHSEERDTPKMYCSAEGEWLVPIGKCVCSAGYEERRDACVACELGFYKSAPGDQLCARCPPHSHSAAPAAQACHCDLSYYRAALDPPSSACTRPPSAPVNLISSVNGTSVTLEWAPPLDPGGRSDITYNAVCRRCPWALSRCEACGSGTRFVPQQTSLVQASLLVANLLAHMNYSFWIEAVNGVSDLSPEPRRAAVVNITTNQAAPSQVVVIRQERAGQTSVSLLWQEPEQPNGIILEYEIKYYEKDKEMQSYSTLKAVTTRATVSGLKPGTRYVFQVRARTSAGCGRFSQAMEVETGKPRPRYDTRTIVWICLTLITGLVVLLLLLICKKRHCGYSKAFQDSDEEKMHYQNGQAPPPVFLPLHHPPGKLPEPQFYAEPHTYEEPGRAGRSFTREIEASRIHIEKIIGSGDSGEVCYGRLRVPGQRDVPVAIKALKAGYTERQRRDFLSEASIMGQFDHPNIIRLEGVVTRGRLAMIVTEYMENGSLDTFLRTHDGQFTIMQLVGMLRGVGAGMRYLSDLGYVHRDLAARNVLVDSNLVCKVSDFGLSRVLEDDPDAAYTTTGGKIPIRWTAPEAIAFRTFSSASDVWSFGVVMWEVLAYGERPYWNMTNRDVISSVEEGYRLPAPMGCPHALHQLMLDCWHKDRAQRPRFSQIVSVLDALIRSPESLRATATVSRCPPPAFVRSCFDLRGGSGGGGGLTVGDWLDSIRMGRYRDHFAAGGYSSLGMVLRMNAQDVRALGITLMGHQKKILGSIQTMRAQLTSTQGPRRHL
As to conditions: at 1 µM.

For experiment [9], the target named is T2, Ephrin type-A receptor 8 (Homo sapiens). The settings on record: at 10 µM.
Experiment [10] concerns the target T3, Ephrin type-B receptor 1 (Homo sapiens) (UniProt P54762).
T3 sequence (whole entry): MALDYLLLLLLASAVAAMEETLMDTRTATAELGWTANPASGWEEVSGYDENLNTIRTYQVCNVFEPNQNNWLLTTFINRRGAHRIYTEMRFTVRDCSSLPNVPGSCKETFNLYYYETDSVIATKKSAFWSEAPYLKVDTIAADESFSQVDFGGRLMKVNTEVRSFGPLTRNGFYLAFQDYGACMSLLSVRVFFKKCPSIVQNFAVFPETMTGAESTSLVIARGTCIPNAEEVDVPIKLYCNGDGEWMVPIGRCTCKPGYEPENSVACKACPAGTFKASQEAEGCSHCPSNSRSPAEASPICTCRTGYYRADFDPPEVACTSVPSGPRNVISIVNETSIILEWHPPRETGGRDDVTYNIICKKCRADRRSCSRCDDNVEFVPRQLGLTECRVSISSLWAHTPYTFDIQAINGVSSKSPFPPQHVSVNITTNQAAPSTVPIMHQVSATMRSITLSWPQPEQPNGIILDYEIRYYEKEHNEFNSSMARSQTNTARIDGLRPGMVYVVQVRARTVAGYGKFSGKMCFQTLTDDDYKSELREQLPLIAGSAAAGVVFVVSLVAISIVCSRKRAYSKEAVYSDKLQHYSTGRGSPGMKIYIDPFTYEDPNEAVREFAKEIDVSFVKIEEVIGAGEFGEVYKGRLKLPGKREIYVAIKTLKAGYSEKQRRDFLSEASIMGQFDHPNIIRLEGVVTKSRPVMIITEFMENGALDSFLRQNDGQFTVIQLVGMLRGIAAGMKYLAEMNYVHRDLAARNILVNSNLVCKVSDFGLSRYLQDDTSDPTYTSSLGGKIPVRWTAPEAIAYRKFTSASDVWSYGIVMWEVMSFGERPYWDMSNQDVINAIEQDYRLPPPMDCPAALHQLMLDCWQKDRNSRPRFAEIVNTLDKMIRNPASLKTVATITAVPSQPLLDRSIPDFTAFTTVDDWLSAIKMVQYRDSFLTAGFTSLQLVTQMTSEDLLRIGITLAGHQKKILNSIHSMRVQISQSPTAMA
The settings on record: at 1 µM.

The target in experiment [11] is T3, Ephrin type-B receptor 1 (Homo sapiens). As to conditions: at 10 µM.
Experiment [12] has as its target Receptor tyrosine-protein kinase erbB-4 (Homo sapiens) (UniProt Q15303). The settings on record: at 1 µM.
Experiment [13] shares this target. The settings on record: at 10 µM.
In experiment [14] the target is Focal adhesion kinase 1 (Homo sapiens) (UniProt Q05397). As to conditions: at 1 µM.

Chain of Ephrin type-A receptor 7 (Homo sapiens) (Q15375 28-998 limits assumed): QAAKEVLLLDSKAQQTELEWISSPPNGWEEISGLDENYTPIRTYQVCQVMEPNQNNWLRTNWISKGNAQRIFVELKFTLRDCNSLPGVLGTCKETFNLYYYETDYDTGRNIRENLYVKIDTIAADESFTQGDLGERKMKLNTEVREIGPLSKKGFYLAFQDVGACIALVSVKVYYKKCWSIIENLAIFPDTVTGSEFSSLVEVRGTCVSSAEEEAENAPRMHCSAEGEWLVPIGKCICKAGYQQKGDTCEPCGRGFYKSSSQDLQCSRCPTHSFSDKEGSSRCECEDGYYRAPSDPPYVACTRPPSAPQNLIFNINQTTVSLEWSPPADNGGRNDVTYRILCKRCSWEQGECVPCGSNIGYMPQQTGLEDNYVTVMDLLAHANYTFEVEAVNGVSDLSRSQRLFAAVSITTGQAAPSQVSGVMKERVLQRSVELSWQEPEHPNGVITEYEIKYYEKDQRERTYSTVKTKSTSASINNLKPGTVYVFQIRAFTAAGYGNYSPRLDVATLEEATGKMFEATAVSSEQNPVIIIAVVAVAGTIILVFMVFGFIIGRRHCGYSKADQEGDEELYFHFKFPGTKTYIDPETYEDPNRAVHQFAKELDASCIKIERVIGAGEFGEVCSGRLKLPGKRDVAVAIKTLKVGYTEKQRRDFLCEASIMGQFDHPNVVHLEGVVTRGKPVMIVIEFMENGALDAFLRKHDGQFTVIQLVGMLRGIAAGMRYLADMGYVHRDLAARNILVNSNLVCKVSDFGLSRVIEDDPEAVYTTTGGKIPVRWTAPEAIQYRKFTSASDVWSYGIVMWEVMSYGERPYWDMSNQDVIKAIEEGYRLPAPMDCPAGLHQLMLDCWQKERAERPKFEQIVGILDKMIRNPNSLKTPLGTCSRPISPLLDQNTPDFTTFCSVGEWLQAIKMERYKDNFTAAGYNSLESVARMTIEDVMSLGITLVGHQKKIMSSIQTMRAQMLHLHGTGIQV
Chain of Receptor tyrosine-protein kinase erbB-4 (Homo sapiens) (Q15303 whole entry): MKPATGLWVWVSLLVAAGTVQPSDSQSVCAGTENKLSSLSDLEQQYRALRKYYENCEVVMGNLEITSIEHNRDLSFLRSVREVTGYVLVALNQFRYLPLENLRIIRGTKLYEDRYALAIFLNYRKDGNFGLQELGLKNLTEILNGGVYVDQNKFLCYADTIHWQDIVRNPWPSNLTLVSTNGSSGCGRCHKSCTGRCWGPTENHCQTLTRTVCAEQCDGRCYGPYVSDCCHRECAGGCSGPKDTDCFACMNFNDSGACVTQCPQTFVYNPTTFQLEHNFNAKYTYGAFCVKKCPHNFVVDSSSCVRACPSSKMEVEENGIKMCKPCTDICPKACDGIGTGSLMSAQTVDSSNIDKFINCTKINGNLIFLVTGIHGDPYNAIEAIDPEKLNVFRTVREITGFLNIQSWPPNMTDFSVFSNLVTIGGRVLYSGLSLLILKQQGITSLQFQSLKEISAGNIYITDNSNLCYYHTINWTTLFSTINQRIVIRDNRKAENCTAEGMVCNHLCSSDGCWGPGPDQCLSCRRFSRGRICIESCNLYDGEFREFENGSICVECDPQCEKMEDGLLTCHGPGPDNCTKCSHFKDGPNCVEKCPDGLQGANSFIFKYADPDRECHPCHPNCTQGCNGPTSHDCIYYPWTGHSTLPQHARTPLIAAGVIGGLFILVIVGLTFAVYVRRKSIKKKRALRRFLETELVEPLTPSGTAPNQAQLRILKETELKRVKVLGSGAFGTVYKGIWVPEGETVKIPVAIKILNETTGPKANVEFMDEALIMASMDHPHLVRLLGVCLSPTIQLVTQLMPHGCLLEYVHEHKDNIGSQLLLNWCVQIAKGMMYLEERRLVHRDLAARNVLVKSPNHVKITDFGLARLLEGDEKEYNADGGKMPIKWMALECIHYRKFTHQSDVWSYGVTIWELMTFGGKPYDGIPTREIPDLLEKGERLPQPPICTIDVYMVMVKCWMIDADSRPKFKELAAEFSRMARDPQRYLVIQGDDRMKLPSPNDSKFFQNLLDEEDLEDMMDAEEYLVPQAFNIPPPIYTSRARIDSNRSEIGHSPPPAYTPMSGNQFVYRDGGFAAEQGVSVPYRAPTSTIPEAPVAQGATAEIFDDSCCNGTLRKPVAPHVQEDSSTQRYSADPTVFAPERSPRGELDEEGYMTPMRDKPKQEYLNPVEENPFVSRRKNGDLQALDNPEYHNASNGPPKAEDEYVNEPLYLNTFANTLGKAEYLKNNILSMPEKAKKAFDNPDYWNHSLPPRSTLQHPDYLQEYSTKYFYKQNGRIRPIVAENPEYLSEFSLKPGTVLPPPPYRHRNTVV
Chain of Ephrin type-A receptor 5 (Homo sapiens) (P54756 whole entry): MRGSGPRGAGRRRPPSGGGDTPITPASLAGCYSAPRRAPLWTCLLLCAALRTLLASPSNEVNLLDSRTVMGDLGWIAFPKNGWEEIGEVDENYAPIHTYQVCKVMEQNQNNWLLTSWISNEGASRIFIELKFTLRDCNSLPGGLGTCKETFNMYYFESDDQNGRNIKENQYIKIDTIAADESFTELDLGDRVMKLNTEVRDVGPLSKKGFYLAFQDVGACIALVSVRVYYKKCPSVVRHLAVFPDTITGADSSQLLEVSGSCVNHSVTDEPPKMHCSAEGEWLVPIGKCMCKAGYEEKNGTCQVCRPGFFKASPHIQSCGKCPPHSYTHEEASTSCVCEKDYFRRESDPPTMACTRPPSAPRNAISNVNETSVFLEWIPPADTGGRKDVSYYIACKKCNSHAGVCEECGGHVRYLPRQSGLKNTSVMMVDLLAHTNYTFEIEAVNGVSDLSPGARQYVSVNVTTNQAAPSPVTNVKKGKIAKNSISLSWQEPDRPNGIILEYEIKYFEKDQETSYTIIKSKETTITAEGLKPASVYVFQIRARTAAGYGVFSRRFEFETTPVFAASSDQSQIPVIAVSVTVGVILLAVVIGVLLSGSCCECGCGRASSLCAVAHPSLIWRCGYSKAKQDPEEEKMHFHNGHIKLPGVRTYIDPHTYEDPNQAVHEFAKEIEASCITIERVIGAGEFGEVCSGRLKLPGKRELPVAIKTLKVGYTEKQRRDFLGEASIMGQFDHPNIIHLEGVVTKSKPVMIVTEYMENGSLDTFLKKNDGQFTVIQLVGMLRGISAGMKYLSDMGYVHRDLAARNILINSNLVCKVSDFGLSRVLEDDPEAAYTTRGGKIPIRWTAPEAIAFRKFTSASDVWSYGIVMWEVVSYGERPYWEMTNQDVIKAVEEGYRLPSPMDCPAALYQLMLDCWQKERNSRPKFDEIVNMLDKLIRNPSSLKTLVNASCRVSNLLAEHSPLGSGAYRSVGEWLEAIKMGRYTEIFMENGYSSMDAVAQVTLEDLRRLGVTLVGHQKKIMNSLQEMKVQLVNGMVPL
Chain of Ephrin type-A receptor 4 (Homo sapiens) (P54764 whole entry): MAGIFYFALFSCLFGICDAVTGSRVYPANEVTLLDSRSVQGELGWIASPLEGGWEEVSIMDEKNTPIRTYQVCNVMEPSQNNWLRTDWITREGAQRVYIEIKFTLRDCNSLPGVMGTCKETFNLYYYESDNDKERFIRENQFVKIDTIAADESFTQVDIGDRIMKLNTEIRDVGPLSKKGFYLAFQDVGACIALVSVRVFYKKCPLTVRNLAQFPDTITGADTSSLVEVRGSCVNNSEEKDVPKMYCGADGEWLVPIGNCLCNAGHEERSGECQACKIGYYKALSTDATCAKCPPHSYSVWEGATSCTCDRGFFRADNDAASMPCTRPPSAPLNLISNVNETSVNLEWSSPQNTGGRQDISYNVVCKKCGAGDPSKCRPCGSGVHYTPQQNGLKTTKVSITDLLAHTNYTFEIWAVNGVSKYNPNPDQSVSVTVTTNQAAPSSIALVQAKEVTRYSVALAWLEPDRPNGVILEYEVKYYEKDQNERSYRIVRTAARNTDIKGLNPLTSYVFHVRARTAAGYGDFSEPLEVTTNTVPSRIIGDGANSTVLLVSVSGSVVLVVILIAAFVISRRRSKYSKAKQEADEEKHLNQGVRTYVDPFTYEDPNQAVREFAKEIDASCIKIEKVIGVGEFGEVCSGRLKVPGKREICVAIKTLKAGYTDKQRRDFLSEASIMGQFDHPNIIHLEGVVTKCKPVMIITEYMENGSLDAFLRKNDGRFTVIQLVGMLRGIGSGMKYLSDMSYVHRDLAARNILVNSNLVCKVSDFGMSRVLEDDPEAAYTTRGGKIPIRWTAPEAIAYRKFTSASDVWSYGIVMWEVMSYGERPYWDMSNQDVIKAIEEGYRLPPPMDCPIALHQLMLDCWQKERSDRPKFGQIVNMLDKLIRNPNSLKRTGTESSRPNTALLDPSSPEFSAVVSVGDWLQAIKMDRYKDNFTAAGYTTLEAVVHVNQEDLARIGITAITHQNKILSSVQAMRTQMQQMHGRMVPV

What is called residual activity is the signal under treatment as a percentage of the control signal. Take `COc1cc2ncnc(Nc3ccc(NC(=O)c4ccccc4)cc3)c2cc1OC`: the residual activity came out at 102% in [1]; 109% in [2]; 102% in experiment [3]; 104% in experiment [4]; 97% in [5]; 92% in [6]. Besides, the residual activity in experiment [7] stood at 66%; in experiment [8], 103%; in experiment [9], 103%; in [10], 97%; in experiment [11] it was 83%; in experiment [12] it was 35%. In addition, the values for the residual activity in experiment [13] and in experiment [14] were 6% and 142%, respectively.
